High-throughput results from PubChem.
An excerpt weighted towards active compounds, which were near 3.6% of everything screened.
LDHA block: blocks human lactate dehydrogenase A | P00338 | purified LDHA, NADH/diaphorase-resazurin fluorescence; active compounds read low | activity change, % (values are at about 110 or 230 µM) | actives 0.15% (n = 480,000) | AID 1347041; in the data active means activity change below about -30%;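 further: plate controls were DMSO wells for no effect and wells without enzyme for full effect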
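Human LDH5 (2 nM) was incubated with 0.06 mM NADH and 0.2 mM pyruvate for 5 min at room temperature in Tris pH 7.4. Remaining NADH was coupled through diaphorase/resazurin, and resorufin fluorescence was read at 0 and 20 min.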
D1 ag: activates the human D1 dopamine receptor | P21728 | HEK293 T-REx D1 cells, calcium flux, agonist mode | activation, % at 2 µM | actives 1% (n = 360,000); further: 0% is about no effect
Target sequence (P21728 whole entry, looked up): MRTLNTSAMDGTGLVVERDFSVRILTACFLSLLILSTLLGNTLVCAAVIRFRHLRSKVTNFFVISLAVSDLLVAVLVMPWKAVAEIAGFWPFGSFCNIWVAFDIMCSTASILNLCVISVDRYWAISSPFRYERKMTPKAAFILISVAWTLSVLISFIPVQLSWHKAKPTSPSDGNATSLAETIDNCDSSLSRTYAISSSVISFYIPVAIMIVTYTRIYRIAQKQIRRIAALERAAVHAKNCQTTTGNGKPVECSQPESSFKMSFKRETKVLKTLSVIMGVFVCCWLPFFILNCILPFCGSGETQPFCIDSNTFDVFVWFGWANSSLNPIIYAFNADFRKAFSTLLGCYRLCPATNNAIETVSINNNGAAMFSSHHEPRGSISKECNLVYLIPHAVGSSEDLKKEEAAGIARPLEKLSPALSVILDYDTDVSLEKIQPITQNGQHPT
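Tetracycline-induced HEK293 TREx D1 cells, force-coupled to calcium signalling, were dye-loaded with a no-wash calcium kit. Compound was pin-added after a 10 s baseline. Fluorescence was read kinetically at 1 cycle/s for 180 s, with calcium rises flagged as agonism.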
D1 potentiator: enhances dopamine response at the human D1 receptor. P21728. HEK293 TREx D1 cells, calcium flux, dopamine EC20 potentiation. potentiation, % at 10 µM. actives 0.036% (n = 360,000); in the data active means potentiation above about 30%; further: 0% is about no effect
TRHR agonist: TRH receptor (human) agonism; P34981; TRHR cells, calcium flux fluo-8, FDSS agonist mode; activation, % at 2 µM; actives 0.18% (n = 360,000); AID 493084; further: 0% is about no effect
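Steps: seed TRHR cells overnight; add fluo-8 no-wash Ca dye, RT 30 min–1.5 h; record 10 s baseline; pin-transfer compounds; monitor fluorescence 1 cycle/s for the agonist window. Calcium increases flag candidate agonists.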
TRHR enhancer: TRH receptor (human) allosteric enhancement; TRHR cells, fluo-8 calcium fluorescence, EC20 TRH enhancement; AID 493056; actives 0.66% (n = 360,000); enhancement, % at 2 µM; P34981; in the data active means enhancement above about 30%; further: 0% is about no effect
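TRHR-expressing cells loaded with fluo-8 calcium dye were read kinetically (ex 480/em 530) during compound addition, then stimulated with an EC20 of TRH (10 nM final). Enhancement of the Gq-mediated intracellular calcium response was scored.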
D1 antagonist: antagonists of human D1 dopamine receptor; actives 3.2% (n = 360,000); activity change, negative = inhibition, % at 10 µM; AID 504652; HEK293 TREx D1 cells, calcium flux, dopamine EC80; active compounds read low; P21728; in the data active means activity change below about -30%; further: on the % scale 0 is the no-effect control and ±100 the full control effect
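Tetracycline-induced HEK293 T-REx cells with force-coupled D1 receptor were loaded with a no-wash calcium dye. Compound was added after a 10 s baseline and read kinetically for 180 s; EC80 dopamine was then added and calcium flux followed another 180 s.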
The depositor's hits bear a star. Unless noted, no stated cut-off is given here; in the data, active means activation above about 30%; inactive means the rest.

`Cc1nn(C)c2sc(C(=O)NCc3ccc(C(=O)O)cc3)cc12` gave LDHA block -5.8.
For C/C(=N\OCC(=O)OCC(=O)NC(=O)c1ccccc1)c1ccc2c(c1)OCO2 the results were LDHA block -5.0, D1 ag 3.1, D1 potentiator 0.8, TRHR agonist 0.7, TRHR enhancer -2.4 and D1 antagonist -40.4*.
For NS(=O)(=O)c1ccc(N/N=C2/CC3CC=CC23)c([N+](=O)[O-])c1 (stereo unspecified) the results were LDHA block -7.0.
For Cc1cc(N(Cc2ccccc2F)C2CC2)n2nc(C(F)(F)F)nc2n1 the results were LDHA block 2.5.
`CC1(C)C2CCC1(CS(=O)(=O)NC1CCCC1)C(=O)C2` (stereo unspecified) gave LDHA block -6.3, D1 ag 4.0, D1 potentiator -1.0, TRHR agonist 0.1, TRHR enhancer -3.0 and D1 antagonist 12.0.
For Cc1ccc2oc(-c3cc(NC(=O)c4ccco4)ccc3Cl)nc2c1 the results were LDHA block -12.8, D1 ag -2.4, D1 potentiator -1.1, TRHR agonist 0.2, TRHR enhancer 28.5 and D1 antagonist -39.4*.
CCC(C)n1c(NC(=O)c2ccccc2)c(C#N)c2nc3ccccc3nc21 (stereo unspecified) was read as LDHA block 19.5, D1 ag 4.1, D1 potentiator 3.4, TRHR agonist 2.1, TRHR enhancer -4.0 and D1 antagonist -5.2.
Screening O=C(NCc1ccc(F)cc1)C1CCN(S(=O)(=O)c2ccc(Br)s2)CC1 returned LDHA block -4.4, D1 ag 0.0, D1 potentiator -5.5, TRHR agonist 0.2, TRHR enhancer -5.0 and D1 antagonist -30.5*.
For Cn1c(NC(=O)c2cc(-c3ccc4c(c3)OCO4)nc3ccccc23)cc(=O)n(C)c1=O the results were LDHA block -2.9, D1 ag 3.5, D1 potentiator 1.0, TRHR agonist -0.1, TRHR enhancer 14.3 and D1 antagonist -30.5*.
For Cc1ccc(NN2C(=O)C=C(c3ccc(Cl)cc3)C2=O)cc1 the results were LDHA block -1.9, D1 ag 3.3, D1 potentiator -8.4, TRHR agonist 1.3, TRHR enhancer -1.9 and D1 antagonist -39.0*.
Screening Cc1cc(-c2nnc3n2N=C(c2ccccc2)CS3)n[nH]1 returned LDHA block 3.2, D1 ag 0.5, D1 potentiator -8.0, TRHR agonist 0.0, TRHR enhancer -0.1 and D1 antagonist 23.7.
`C[C@H](NC(=O)c1nc[nH]c1C(=O)N1CCN(C(=O)OC(C)(C)C)CC1)c1ccccc1` gave LDHA block 0.2, D1 ag -0.5, D1 potentiator 12.4, TRHR agonist 0.0, TRHR enhancer -12.1 and D1 antagonist 2.6.
CC(=O)N1CCN(c2ccc(NC(=O)C3(c4ccccc4)CCCC3)cc2)CC1 was read as LDHA block 2.2.
Screening Cc1ccc(NC(=O)CCC(=O)NNC(=O)NC23CC4CC(CC(C4)C2)C3)cc1C returned LDHA block -7.2, D1 ag 49.6*, D1 potentiator -3.2, TRHR agonist 0.1, TRHR enhancer 5.4 and D1 antagonist -10.5.
For Cn1c(=O)c2c(nc(NCc3ccccc3)n2Cc2ccccc2Cl)n(C)c1=O the results were LDHA block -16.2, D1 ag -1.7, D1 potentiator -6.5, TRHR agonist -0.1, TRHR enhancer 12.4 and D1 antagonist -30.3*.
COc1ccc([C@H](NC(=O)OC(C)(C)C)C(=O)OC(C)(C)C)cc1 was read as LDHA block -4.0, D1 ag -0.1, D1 potentiator -8.0, TRHR agonist 0.3, TRHR enhancer -5.0 and D1 antagonist -47.0*.
For O=C(COC(=O)c1ccc2ccccc2n1)Nc1ccc2ccccc2c1 the results were LDHA block 4.1.
`Cc1cccc(CNC(=O)C2CCN(c3nc4ccc(Cl)cc4[nH]3)CC2)c1` gave LDHA block -11.5, D1 ag 42.3*, D1 potentiator -0.7, TRHR agonist -0.8, TRHR enhancer -2.3 and D1 antagonist 11.3.
CCOC(=O)c1c(CN2CCOCC2)oc2ccc(OC)cc12 was read as LDHA block 1.0, D1 ag 2.4, D1 potentiator -4.7, TRHR agonist -0.4, TRHR enhancer 4.3 and D1 antagonist -45.2*.
COC(=O)c1cccc(NC(=O)Nc2ccc(Cl)cc2)c1 was read as LDHA block -3.3, D1 ag 25.5, D1 potentiator -3.4, TRHR agonist 3.0, TRHR enhancer -10.5 and D1 antagonist -34.5*.
COc1ccc(C)cc1-n1nnnc1SCC(=O)NC1CCCC1 was read as LDHA block 3.0, D1 ag 6.1, D1 potentiator -2.9, TRHR agonist -0.6, TRHR enhancer 1.3 and D1 antagonist -14.7.
Cc1ccc(S(=O)(=O)Cc2ccccc2F)cc1 was read as LDHA block 1.3.
`CCS(=O)(=O)N1CCc2cc(C(=O)CSc3cccc(OC)c3)ccc21` gave LDHA block 13.5.
COc1cc([N+](=O)[O-])ccc1-c1ccc(/C=N\n2cnnc2)o1 was read as LDHA block -9.6, D1 ag 5.0, D1 potentiator -1.6, TRHR agonist -2.2, TRHR enhancer 0.4 and D1 antagonist -3.0.
`CC(NC(=O)[C@H](C)NC(=O)N1CCn2c1nc1ccccc12)c1ccccc1` (stereo partly specified) gave LDHA block -1.3, D1 ag 2.1, D1 potentiator 2.0, TRHR agonist -0.8, TRHR enhancer 7.8 and D1 antagonist 1.6.
`O=C(Nc1ccc2oc(-c3ccccc3F)nc2c1)c1ccccc1Cl` gave LDHA block 6.1, D1 ag 4.3, D1 potentiator -2.5, TRHR agonist -0.4, TRHR enhancer 6.3 and D1 antagonist -48.5*.
CC(C)CNC(=O)c1ccccc1NC(=O)c1ccc(CSc2ccccc2)cc1 was read as LDHA block -1.7, D1 ag 32.2*, D1 potentiator -9.3, TRHR agonist 2.9, TRHR enhancer 9.0 and D1 antagonist 1.0.
Cc1c(C(=O)NCc2ccc(Cl)cc2)sc2nc3n(c(=O)c12)CCC3 was read as LDHA block -10.7, D1 ag 2.0, D1 potentiator -0.8, TRHR agonist -0.1, TRHR enhancer 7.8 and D1 antagonist -8.2.
`S=C(NCc1ccco1)Nc1ccccc1` gave LDHA block -1.7, D1 ag 2.0, D1 potentiator -4.2, TRHR agonist 0.2, TRHR enhancer 14.4 and D1 antagonist 8.3.
For CC(C)CCNc1nc(-c2ccc([N+](=O)[O-])cc2)c(C(=O)Nc2ccccc2)s1 the results were LDHA block 11.3.
COc1ccc(-c2c(C)nn3c2ncc2c(=O)n(-c4ccc(NC(C)=O)cc4)ccc23)cc1 was read as LDHA block 11.3.
Cc1ccc(-c2cc(C(=O)OCC(=O)NC34CC5CC(CC(C5)C3)C4)c3ccccc3n2)o1 was read as LDHA block 10.2.
